Measurements taken from PubChem BioAssay.

biological target: NADPH oxidase 2 (Homo sapiens) (UniProt P04839); test: NOX2-dependent H2O2 signal modulators, primary screen, NOX inhibitor project, cell-based, HEK293-NOX2, PMA-stimulated, Amplex Red fluorescence (AID 1159); details: 45 min, higher = more signal, called active from +8 up or from −8 down; also: test concentration not given here
Sequence (P04839 whole entry, looked up): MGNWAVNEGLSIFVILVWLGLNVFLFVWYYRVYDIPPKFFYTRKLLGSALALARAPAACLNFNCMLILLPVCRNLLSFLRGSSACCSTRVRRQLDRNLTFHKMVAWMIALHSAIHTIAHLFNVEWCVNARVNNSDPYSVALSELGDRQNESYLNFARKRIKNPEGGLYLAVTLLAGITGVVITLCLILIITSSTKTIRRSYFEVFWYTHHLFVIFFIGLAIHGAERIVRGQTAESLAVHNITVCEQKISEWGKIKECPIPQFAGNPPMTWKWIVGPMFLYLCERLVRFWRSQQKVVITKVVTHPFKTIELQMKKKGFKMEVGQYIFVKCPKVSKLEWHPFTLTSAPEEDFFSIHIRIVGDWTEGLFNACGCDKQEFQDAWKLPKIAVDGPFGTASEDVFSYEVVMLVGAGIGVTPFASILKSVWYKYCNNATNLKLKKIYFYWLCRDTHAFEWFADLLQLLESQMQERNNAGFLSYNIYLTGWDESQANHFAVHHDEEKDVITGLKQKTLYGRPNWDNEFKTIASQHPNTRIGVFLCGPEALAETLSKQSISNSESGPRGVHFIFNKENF

z-score, inactive:
COCCOC(=O)N1C(=O)[C@@]2(c3cc(C#Cc4ccc(OC)cc4)ccc31)[C@H](C(=O)N1CCCCCCC1)[C@H]1C(=O)O[C@H](c3ccccc3)[C@H](c3ccccc3)N1[C@@H]2c1ccc(O)cc1 -0.76
COc1cc2c(cc1OC)CN(C(=O)[C@H]1[C@@H]3C(=O)O[C@@H](c4ccccc4)[C@@H](c4ccccc4)N3[C@@H](c3ccc(OCCO)cc3)[C@]13C(=O)Nc1ccc(C#CC4(O)CCCCCC4)cc13)CC2 1.32
CCCC[C@@H]1C[C@H]1[C@@H](NC(=O)c1cccnc1)c1ccc(-c2ccccc2)cc1 -1.01
CON(C)C(=O)C=C1C[C@@H](c2cccc(Cl)c2)O[C@@H](c2cccc(Cl)c2)O1 -0.0563
COCCCNC(=O)[C@]1(CCC(=O)OC(C)(C)C)N=C(c2ccc(OCCCO)cc2)O[C@@H]1c1ccccc1 -0.00397
C=CCOC(=O)[C@H]1[C@@H]2C(=O)O[C@@H](c3ccccc3)[C@@H](c3ccccc3)N2[C@@H](c2ccc(OCCOC(=O)[C@H]3C[C@H]4C(=O)N[C@@H](Cc5ccccc5)C(=O)N4[C@H]3c3ccc(O)cc3)cc2)[C@]12C(=O)Nc1ccc(I)cc12 2.07
CC(C)(C)N1CC=CC23O[C@@H]4C=CCOC(=O)[C@@H]4[C@H]2C(=O)N(CCCO)[C@@H]3C1=O (stereo partly specified) -0.693
NCCCCCCNC(=O)[C@@H]1C[C@@H]2C(=O)N3CCC[C@H]3C(=O)N2[C@@H]1c1ccc(O)cc1 0.162
CCCCC(CC)C(O)C1C=CC2C(=O)N(c3ccccc3)C(=O)C2N1Nc1ccc([N+](=O)[O-])cc1 (stereo unspecified) -0.441
C=C(COC)/C(=C/C[C@@H](OC(=O)c1ccncc1)c1ccc(CO)o1)c1cnc2ccccc2c1 -0.627
COCCCNC(=O)[C@@H]1c2ccccc2C(=O)N(Cc2ccccc2C(F)(F)F)[C@H]1c1ccc(CO)cc1 -0.214
CCCN1C(=O)[C@]2(Cc3ccccc3)N=C(c3ccc(OCCCO)cc3)O[C@@H]2c2ccccc21 -2.25
CO[C@H]1O[C@H](CO)[C@@H](OC(=O)Nc2ccccc2-c2ccccc2)[C@H](OC(=O)Nc2ccc3c(c2)OCO3)[C@@H]1OC(=O)Nc1ccc2c(c1)OCO2 0.878
COCCOC(=O)N1C(=O)[C@@]2(c3cc(C#CC4(O)CCCCCC4)ccc31)[C@H](C(N)=O)[C@H]1C(=O)O[C@H](c3ccccc3)[C@H](c3ccccc3)N1[C@@H]2c1ccc(O)cc1 0.649
CC(CO)N1C(=O)[C@@H]2C3C(=O)OCCC/C=C\[C@H]3OC23C=CCN(Cn2nnc4ccccc42)C(=O)[C@@H]13 (stereo partly specified) 1.32
C[C@]1(C(=O)NC2CC2)c2ccccc2C(=O)N(Cc2ccc(OC(F)(F)F)cc2)[C@H]1c1ccc(CO)cc1 0.264
COc1ccc([Si](C)(C)[C@H]2[C@H](CCn3cc([C@H](O)c4ccccc4)nn3)O[C@@]3(C(=O)N(Cc4cccc(N5C(=O)c6cccc7cccc5c67)c4)c4ccccc43)[C@@H]2C)cc1 0.918
COc1ccc([Si](C)(C)[C@H]2[C@H](CCO)O[C@@]3(C(=O)N(Cc4cccc(N5CCCCC5=O)c4)c4ccccc43)[C@@H]2C)cc1 -5.46
O=C1O[C@@H](c2ccccc2)[C@@H](c2ccccc2)N2[C@@H](c3ccc(O)cc3)[C@]3(C(=O)Nc4ccc(C#CCCO)cc43)[C@@H](C(=O)NC[C@H](O)c3ccccc3)[C@H]12 -0.247
CC(C)CN1C(=O)[C@@]2(Cc3ccccc31)c1ccccc1C(=O)N(Cc1ccccc1C(F)(F)F)[C@H]2c1ccc(CO)cc1 0.0489
CC(C)C(O)C1C=CC2C(=O)N(C)C(=O)C2N1N(c1ccccc1)c1ccccc1 (stereo unspecified) -0.71
C=CCC(OC(C)=O)[C@@H]1[C@@H](N(Cc2ccc(-c3ccccc3)cc2)C(=O)c2cccc3ccccc23)c2cc(OCCCO)ccc2N1C(=O)Cc1ccc2ccccc2c1 (stereo partly specified) 0.949
Cc1ccc(S[C@]2(C(=O)NC3CC3)CC(=O)N(Cc3ccccc3Cl)[C@@H]2c2ccc(CO)cc2I)cc1 1.53
O=C1NCC(=O)N2[C@@H]1C[C@@H](C(=O)O)[C@H]2c1ccc(O)cc1 -1.92
CC(C)CNC(=O)[C@@]1(c2ccc([N+](=O)[O-])cc2)CC(=O)N(C2CCCCC2)[C@@H]1c1ccc(CO)cc1I 0.685
COc1ccc(NN2C(C(O)c3ccccn3)C=CC3C(=O)N(C4CCCCC4)C(=O)C32)cc1 (stereo unspecified) -0.973
[N-]=[N+]=NCc1ccccc1C[C@@]1(C(N)=O)N=C(c2ccc(OCCCO)cc2)O[C@@H]1c1ccccc1CN=[N+]=[N-] 0.415
CN1C(=O)C2C=CC(C(O)c3c(F)cccc3Cl)N(Nc3ccccc3)C2C1=O (stereo unspecified) -2.08
COC(=O)c1c(CC[C@@H](CO)NC(=O)N[C@H](Cn2cc(-c3ccccc3C)nn2)C(C)C)oc(C(C)=O)c1C(=O)OC -3.2
C=CCOC(=O)[C@@H]1[C@H]2C(=O)O[C@H](c3ccccc3)[C@H](c3ccccc3)N2[C@H](c2ccc(OCCOC(=O)[C@H]3C[C@H]4C(=O)N[C@@H](CCCCN(C)C)C(=O)N4[C@H]3c3cccc(OCCO)c3)cc2)[C@@]12C(=O)Nc1ccc(I)cc12 1.53
COc1ccc([Si](C)(C)[C@@H]2[C@@H](CCO)O[C@]3(C(=O)N(Cc4cccc(N5C(=O)c6ccccc6Oc6ccccc65)c4)c4ccccc43)[C@H]2C)cc1 0.423
C=CC[C@]1(C(=O)N(C)C)N=C(c2ccc(OCCCO)cc2)O[C@H]1c1ccccc1N=[N+]=[N-] -1.06
COCCOC(=O)N1C(=O)[C@@]2(c3cc(C#CCC(C(=O)OC)C(=O)OC)ccc31)[C@H](c1ccc(OCCO)cc1)N1[C@H](c3ccccc3)[C@H](c3ccccc3)OC(=O)[C@H]1[C@@H]2C(=O)N1CCN(c2ncccn2)CC1 -0.105
COCCOC(=O)N1C(=O)[C@@]2(c3cc(C#CC4(O)CCCCCC4)ccc31)[C@H](c1ccccc1OCCO)N1[C@H](c3ccccc3)[C@H](c3ccccc3)OC(=O)[C@H]1[C@@H]2C(N)=O 1.8
C=CCNC(=O)[C@H]1[C@@H]2C(=O)O[C@@H](c3ccccc3)[C@@H](c3ccccc3)N2[C@@H](c2ccccc2OCCO)[C@]12C(=O)N(C(=O)OCCOC)c1ccc(C#CC3=CCCCC3)cc12 2.28
C=CCN1C(=O)[C@@]2(O[C@@H](CCn3cc([C@H](O)c4ccccc4)nn3)[C@H]([Si](C)(C)c3ccc(OC)cc3)[C@H]2C)c2ccccc21 0.997
